Bioassay records (PubChem)
Sampled rows, rich in hits. Any-hit rate of the full collection: about 3.1%.
GLS inhibitor – blocks human kidney-isoform glutaminase activity; O94925; GLS enzymatic activity, qHTS titration; Potency, µM (series often up to 45.5 µM), hits mostly inhibitors; actives 0.21% (n = 410,000)
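Read-out is an Amplex red fluorescence increase coupled through glutamate oxidase and HRP, measured before and after 30 min room-temperature incubation. hKGA is in 45 mM KH2PO4 (pH 8.2) with 0.02% Tween-20; glutamine added as 1mM solution.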
PI4K2A inh – inhibitors of human PI4K2A. AID 1346378. purified PI4K2A, ADP-Glo luminescence, 1 h; hits give low values. actives 0.13% (n = 420,000). Q9BTU6. activity change, negative = inhibition, % at 76.9 µM; in the data active means activity change below about -50%; inconclusive means mostly about -30% to -49%
Target sequence (Q9BTU6 whole entry, looked up): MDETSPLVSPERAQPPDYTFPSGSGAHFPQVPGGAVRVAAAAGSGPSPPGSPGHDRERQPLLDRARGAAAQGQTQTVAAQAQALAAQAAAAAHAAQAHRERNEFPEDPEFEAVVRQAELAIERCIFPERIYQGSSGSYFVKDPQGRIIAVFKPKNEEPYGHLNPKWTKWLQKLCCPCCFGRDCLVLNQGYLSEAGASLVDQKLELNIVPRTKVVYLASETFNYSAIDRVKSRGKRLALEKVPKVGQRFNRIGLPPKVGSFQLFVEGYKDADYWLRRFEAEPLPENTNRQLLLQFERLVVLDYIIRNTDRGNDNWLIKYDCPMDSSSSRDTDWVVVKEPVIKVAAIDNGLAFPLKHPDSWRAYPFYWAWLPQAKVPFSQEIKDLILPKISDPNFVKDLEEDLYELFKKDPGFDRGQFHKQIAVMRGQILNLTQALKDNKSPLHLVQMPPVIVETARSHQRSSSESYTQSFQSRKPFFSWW
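ADP-Glo luminescence measured ADP generated by PI4K2A enzyme (4 ug/mL before mixing) with 1.2 mM PI substrate (pre-mix) and 300 microM ATP (pre-mix). Tris pH7.5 buffer with MgCl2, Triton X-100; 1 h reaction at ambient temperature.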
VDR inh – vitamin D3 receptor (human) inhibition; P11473; VDR-SRC2-3 peptide fluorescence polarization, 2 h; Potency, µM, actives largely listed as inhibitors; actives 0.93% (n = 400,000)
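The screen uses fluorescence polarization to detect compounds that interfere with recruitment of the SRC2-3 coactivator peptide to VDR; plates are read after 2 h at room temperature.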
PLK1 PBD inh – blocks phosphopeptide binding to human PLK1 polo-box domain. Potency, µM, actives largely listed as inhibitors. Plk1 PBD binding of FITC phosphopeptide, fluorescence polarization. P53350. actives 2.8% (n = 360,000); further: series mostly up to about 57 µM; nearly all actives have a fitted effect of over 65% in size
GCN5L2 inh – blocks human GCN5L2 histone acetyltransferase; Q92830; GCN5L2 HAT assay, ThioGlo1 CoA-SH fluorescence; Potency, µM (titrated, usually from 58.9 µM), actives largely listed as inhibitors; actives 0.21% (n = 390,000); AID 504327
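ThioGlo1-coupled HAT assay: 20nM GCN5L2, 70uM acetyl-CoA, 75uM H3(1-25) peptide, pH 7.5. Fluorescence read at 340/540nm at start and after 20 min at room temperature.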
Each line names hits and unclear results; the compound was inactive in the other large screens; ! = a repeat was not active. Unless noted, the call rests on the fitted dose curve; in most records, active means well fitted curve in the direction sought with a large enough effect; inconclusive means small, poorly fitted or top-dose-only effect, or another doubt; inactive means no such curve, though single readings can be large; an effect the other way counts as inactive or inconclusive.

COc1ccc(/C=C/c2cc(O)cc(O[C@H]3OC(CO)C(O)C(O)C3O)c2)cc1 (some centres undefined)	none (no result: GLS inhibitor, PI4K2A inh, PLK1 PBD inh)
COc1cccc(Cn2c(=O)c(-c3ccccc3)nc3cnc(N4CCNCC4)nc32)c1	VDR inh inconclusive (no result: GLS inhibitor, PI4K2A inh, PLK1 PBD inh)
CCOC(=O)N1CCN(C(=O)c2ccc(CSc3ccc(Cl)cc3)cc2)CC1	PLK1 PBD inh 27µM
Cc1ccc(C)n1-c1sccc1C(=O)O	GLS inhibitor inconclusive, PLK1 PBD inh 3.8µM, GCN5L2 inh inconclusive
COc1ccc(S(=O)(=O)CCC(=O)NC2CCCCC2)cc1	PLK1 PBD inh 29.9µM
Cc1nc(N2CCN(c3ccccc3)CC2)nc2c1C(=O)CCC2	none
Cc1cccc(C)c1-n1cccc1/C=C1/C(=N)N2C(=NC1=O)SN=C2S(C)(=O)=O	VDR inh inconclusive, PLK1 PBD inh 21µM, GCN5L2 inh inconclusive
Cc1cccc(NC(=O)CSc2nncn2C)c1	none (no result: PLK1 PBD inh)
O=C(N/N=C/c1cc([N+](=O)[O-])ccc1O)C12CC3CC(CC(C3)C1)C2	none
CC(C)CCCC(C)NCCC(C)C (centres undefined)	none (no result: GLS inhibitor, VDR inh, PLK1 PBD inh, GCN5L2 inh)
Cc1cc(C)c2c(=O)n(CC(=O)Nc3ccc(Br)c(C)c3)sc2n1	VDR inh inconclusive, PLK1 PBD inh 3µM, GCN5L2 inh inconclusive
CCOC(=O)NNc1ccc2nonc2c1[N+](=O)[O-]	PI4K2A inh inconclusive, VDR inh 35.5µM, PLK1 PBD inh 8.44µM
Cc1ccc(C(=O)CCS(=O)(=O)c2ccc(Br)cc2)cc1	PLK1 PBD inh inconclusive, GCN5L2 inh inconclusive
Cc1c(C(=O)c2ccc(Cl)cc2Cl)cnc2cc3c(cc12)OCO3	VDR inh inconclusive, PLK1 PBD inh 30µM
COc1ccc(CN[C@@H]2CC[C@@]34CCCN3C(=O)CCC[C@H]4C2)cc1OC	none (no result: GLS inhibitor, VDR inh, PLK1 PBD inh, GCN5L2 inh)
COc1ccc(CNC(=O)c2cc(-c3ccc(C)c(C)c3)n[nH]2)cc1	none (no result: PLK1 PBD inh)
Cc1ccc(SC(CC(=O)c2ccc(C)cc2)C(=O)O)cc1 (centres undefined)	VDR inh 20µM, PLK1 PBD inh inconclusive
Cc1ccc(S(=O)(=O)N2CC=C(C(=O)NCCC(C)C)CC2)cc1	none
CCCn1c2ccc(C)cc2c2n[nH]c(=S)nc21	PLK1 PBD inh 27µM
O=S(=O)(CC1NCc2ccccc21)NCc1ccc(F)cc1 (centres undefined)	none (no result: GLS inhibitor, VDR inh, PLK1 PBD inh, GCN5L2 inh)
Cc1ccc(S(=O)(=O)N2CC=C(C(=O)NC3CCCC3)CC2)cc1	VDR inh inconclusive, PLK1 PBD inh 27µM
COc1ccc([C@@H]2C[C@H]3[C@@H](CN2S(=O)(=O)c2ccccc2)C(=O)C[C@@H](c2ccc(C)cc2)N3S(=O)(=O)c2ccc(C)cc2)cc1	none (no result: VDR inh, GCN5L2 inh)
O=S1(=O)CC(N2CCCC2)CN1 (centres undefined)	none (no result: GLS inhibitor, VDR inh, PLK1 PBD inh, GCN5L2 inh)
CSc1cccc(NC(=O)CN2C(=O)COc3ccc(Cl)cc32)c1	none (no result: PLK1 PBD inh)
CCc1sc(Nc2cccc(Cl)c2C)nc1-c1cc2cccc(OC)c2oc1=O	none (no result: PLK1 PBD inh)
O=c1oc(Nc2ccc(F)cc2)nc2ccccc12	PI4K2A inh -57
CCOc1ccc2c(c1)[nH]c(=S)n2C	VDR inh inconclusive, PLK1 PBD inh 13.4µM
CN(C)S(=O)(=O)c1ccc2nnn(O)c2c1	GLS inhibitor inconclusive, VDR inh 79µM, PLK1 PBD inh 11µM
O=C(Cc1ccccc1)NCc1n[nH]c(=S)n1-c1ccc(Br)cc1	GLS inhibitor inconclusive, VDR inh inconclusive, PLK1 PBD inh 11µM
CCCn1c2ccc(C)cc2c2nnc(SCCN3CCCCC3)nc21	none
Cc1cc(N=NC(=O)c2ccccc2O)c2ccccc2c1O	PLK1 PBD inh 27µM
CC1(CC(=O)N/N=C/c2cc([N+](=O)[O-])c(O)cc2O)OCCO1	VDR inh inconclusive, PLK1 PBD inh 9.5µM
CCOC(=O)c1cnc2ccc(OC)cc2c1Nc1ccc(N2CCN(C)CC2)cc1	GLS inhibitor 12.6µM, PLK1 PBD inh 6.7µM
C=CC[C@H]1c2ccccc2[C@H]2N3N=Cc4ccccc4[C@H]3[C@H](CCCC)C(=O)N2N1C(=O)c1ccccc1	none (no result: GLS inhibitor, VDR inh, PLK1 PBD inh, GCN5L2 inh)
Cn1c(O)c(N=NC(=O)c2ccccc2O)c2ccccc21	GLS inhibitor inconclusive, VDR inh inconclusive, PLK1 PBD inh 3.4µM
COC[C@@H](OC(C)=O)[C@H]1OCc2ccccc2[C@@H]1/C=C/c1ccccc1	none (no result: GLS inhibitor, VDR inh, PLK1 PBD inh, GCN5L2 inh)
O=C(CC1C(=O)NCCN1CC1CCCCC1)NCc1ccc(F)cc1F (centres undefined)	none
CCOc1ccc(Oc2c(Cl)cnn(Cc3cccc4ccccc34)c2=O)cc1	none (no result: GLS inhibitor, VDR inh, PLK1 PBD inh, GCN5L2 inh)
CCOC(=O)c1c(C)oc2c1cc(NS(=O)(=O)c1ccc(C(=O)O)cc1)c1ccccc12	PLK1 PBD inh 27µM
